Data as given in PubChem BioAssay.
Values without a mark were called inactive. How the calls were made is not given here.

Molecular target: Pantothenate synthetase (Mycobacterium tuberculosis (strain ATCC 25618 / H37Rv)) (UniProt P9WIL5)
Test: Recombinant Mtb pantothenate synthetase (PanC) inhibitors, coupled enzyme, confirmatory (AID 375);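 further: 0% = full reaction with vehicle and 100% = no enzyme background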
Details: coupled enzyme assay; at 10 µM, hits give high values

Pantothenate synthetase (Mycobacterium tuberculosis (strain ATCC 25618 / H37Rv)), sequence (P9WIL5 whole entry, looked up): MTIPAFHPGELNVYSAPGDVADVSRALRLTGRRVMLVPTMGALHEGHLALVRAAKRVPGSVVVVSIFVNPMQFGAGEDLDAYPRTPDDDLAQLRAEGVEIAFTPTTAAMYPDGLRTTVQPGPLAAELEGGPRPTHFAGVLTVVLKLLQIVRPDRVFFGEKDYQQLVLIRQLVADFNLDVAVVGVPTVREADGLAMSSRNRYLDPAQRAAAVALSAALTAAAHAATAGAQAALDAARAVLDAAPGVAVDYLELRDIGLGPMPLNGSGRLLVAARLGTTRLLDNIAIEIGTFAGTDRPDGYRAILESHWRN

| SMILES | inhibition [%] |
| --- | --- |
| CCOC(=O)c1c(N)nn(C(=O)C(C)C)c1-c1ccccc1 | 0 |
| Cn1cccc1Cc1nnc(SCC(=O)NCc2ccc(F)cc2)n1-c1ccc(F)cc1 | 2 |
| COc1ccccc1N1CCN(C(=O)CSc2nc3ncnc(N)c3[nH]2)CC1 | 8 |
| CCCS(=O)(=O)N1CCC(C(=O)N2CCCC2)CC1 | 7 |
| O=C(CN1CCN(c2ccc(F)cc2)CC1)OCc1ccccc1 | 3 |
| O=S(=O)(NCC1CCCO1)c1ccc(S(=O)(=O)N2CCc3ccccc3C2)cc1 (centres undefined) | 5 |
| CC1(C)CC(=O)c2cnc(NC(=O)CCc3ccccc3)nc2C1 | 0 |
| COc1cc(C2Nc3cccc4cccc(c34)N2)cc(OC)c1O | 0 |
| COc1ccc(S(=O)(=O)N2CCN(CC(=O)Nc3ccc(C)c(F)c3)CC2)cc1 | 0 |
| CCOC(=O)c1oc2c(CN3CCN(C)CC3)c(O)ccc2c(=O)c1-c1ccccc1OC | 0 |
| CCOC(=O)c1c(C)[nH]c(C(=O)Cn2c(=O)c3c(ncn3CC)n(Cc3ccccc3)c2=O)c1C | 3 |
| C=CCNc1nnc(SC2CC(=O)N(c3ccc(OC)cc3)C2=O)s1 (centres undefined) | 0 |
| Cc1ccc(F)cc1NC(=O)c1cccc2nccnc12 | 1 |
| Cc1ccc2nc(-c3ccc4c(c3)OCCO4)cc(C(=O)O)c2c1 | 0 |
| Cc1ccccc1-n1c(Cn2c(=O)sc3ccccc32)nnc1SCC(=O)N1CCCC1 | 8 |
| COCCN1C(=O)c2oc3c(C)cc(C)cc3c(=O)c2C1c1cccc(O)c1 (centres undefined) | 5 |
| N#CC1(c2ccccc2)CCC(=NO)CC1 (centres undefined) | 0 |
| O=C(Nc1ccon1)c1cc(-c2ccccc2)nc2ccccc12 | 0 |
| COC(=O)c1ccc(-c2nn(C)c(=O)c3ccccc23)cc1 | 0 |
| O=C(NCCC1=CCCCC1)C1CCN(C(=O)Nc2ccccc2)CC1 | 0 |
| O=C(NCCO)c1cc2ccccc2cc1O | 0 |
| Cn1nc(-c2ccc(N3CCCCC3)c(NC(=O)c3ccco3)c2)c2ccccc2c1=O | 0 |
| Cc1nc(Nc2nc(=O)c3ccccc3n2C)nc2c(C)cccc12 | 0 |

| SMILES | inhibition [%] |
| --- | --- |
| CC(C)(C)n1nnnc1C(c1ccccc1)N1CCc2ccccc2C1 (centres undefined) | 0 |
| C=CCn1cnc2c(c1=O)c1nc3ccccc3nc1n2-c1ccc(C)cc1 | 0 |
| CCCN(Cc1cc2ccc(C)cc2[nH]c1=O)C(=O)c1cccnc1 | 2 |
| COc1ccc(-c2cc(C(F)F)n3ncc(C(=O)NCC4CCCO4)c3n2)cc1 (centres undefined) | 4 |
| N=c1c(C(=O)NCc2ccc3c(c2)OCO3)cc2c(=O)n3ccccc3nc2n1Cc1cccnc1 | 2 |
| COC(=O)c1[nH]c2c(c1C)C(=O)CC(c1cccs1)C2 (centres undefined) | 3 |
| CCC(c1nnnn1C(C)(C)C)N1CCN(C2CCCC2)CC1 (centres undefined) | 4 |
| CC1CCc2nn(CC(=O)Nc3ccc(F)cc3F)cc2C1 (centres undefined) | 5 |
| Cc1ccc(S(=O)(=O)N(C)CC(=O)NC2CC(C)(C)NC(C)(C)C2)cc1 | 0 |
| Cc1cc(C(=O)Nc2ccc(S(=O)(=O)Nc3onc(C)c3C)cc2)cs1 | 4 |
| O=C(Cn1cccc1)N1CCN(C(c2ccccc2)c2ccccc2)CC1 | 13 |
| O=C(CSc1oc(-c2ccco2)nc1S(=O)(=O)c1ccccc1)NCC1CCCO1 (centres undefined) | 0 |
| O=C(Nc1ccccc1)N1CCC(c2ccccc2)C1 (centres undefined) | 6 |
| O=C(c1ccco1)N1CCN(/C(=N/S(=O)(=O)c2cccs2)c2ccccc2Cl)CC1 | 0 |
| CCOCC(=O)Nc1nc2ccc(OC)cc2s1 | 0 |
| CC(C)N(C(=O)N1CCC(c2nc(-c3ccncc3)no2)CC1)C(C)C | 0 |
| O=C1COc2ccc(C(=O)COC(=O)CCc3ccc(S(=O)(=O)N4CCOCC4)cc3)cc2N1 | 8 |
| O=C(Nc1cnccn1)c1cccs1 | 0 |
| CCN(CC)c1nc2cc(OC)ccc2cc1C#N | 0 |
| Cc1nn(-c2ccc(F)cc2)c2c1cc(C#N)c1nc3ccccc3n12 | 6 |
| COc1ccc(C(=O)Oc2c(CN3CCOCC3)cc(Cl)c3cccnc23)cc1OC | 0 |
| Cc1cn([C@H]2C[C@H](N=[N+]=[N-])[C@@H](CO)O2)c(=O)[nH]c1=O | 0 |
| O=C1c2ccccc2C(Nc2ccc3c(c2)OCCO3)N1Cc1ccco1 (centres undefined) | 0 |

| SMILES | inhibition [%] |
| --- | --- |
| CCOc1cccc(-n2nnnc2-c2ccc(OC)cc2)c1 | 9 |
| O=C(C1CCC(CNc2c(N3CCCCC3)c(=O)c2=O)CC1)N1CCc2ccccc2C1 (centres undefined) | 0 |
| O=C(c1ccc(Br)o1)N1CCN(c2ccc3nnc(-c4ccccc4)n3n2)CC1 | 1 |
| Cc1nnc(SCC(=O)Nc2nccs2)s1 | 0 |
| COc1ccccc1CC(NC(C)=O)C(=O)NC1CCN(c2nnnn2-c2ccccc2)CC1 (centres undefined) | 0 |
| CC(=O)N[C@@H](CS)C(=O)O | 0 |
| Cc1nc(-c2ccccc2)sc1C(N)=O | 0 |
| Cc1cc2oc(=O)cc(CN3CCCCC3)c2cc1C(C)C | 0 |
| CC(Oc1ccccc1)C(=O)Nc1ccc(S(=O)(=O)NCC2CCCO2)cc1 (centres undefined) | 1 |
| CCN1CCN(C(=O)c2cn(CCOC)c(=O)c3c2c2ccccc2n3C)CC1 | 1 |
| Cc1cccc(N(C)C(=O)c2cc3cc4ccc(C)cc4nc3o2)c1 | 0 |
| CCOc1ccc(/C=N/n2cnnc2)cc1 | 3 |
| Cc1cc(NC(=O)CCC(=O)N(c2cccnc2)C(C(=O)NC2CCCC2)c2ccccc2F)no1 (centres undefined) | 0 |
| O=S(=O)(c1ccc(F)cc1)N1CCC(N2CCCC2)CC1 | 0 |
| COc1cccc(-c2cc(C(=O)Nc3c(C)nn(Cc4ccccc4)c3C)no2)c1 | 0 |
| CCc1nnc(NC(=O)c2ccc(COc3ccc(C)cc3)o2)s1 | 1 |
| COc1ccc(CCNC(=O)COc2ccc(S(=O)(=O)N3CCOCC3)cc2)cc1 | 6 |
| CC1(C)OC(=O)C(=CNc2ccccc2)C(=O)O1 | 4 |
| CC(=O)N1CCc2cc(Br)cc(S(=O)(=O)NCCCN3CCCC(C)C3)c21 (centres undefined) | 2 |
| Cc1ccc(NC2c3ncccc3C(=O)N2C2CCCCC2)cc1C (centres undefined) | 0 |
| COc1ccccc1-n1c(=O)[nH]c2c(C(N)=O)nc(-c3cccnc3)nc21 | 0 |
| N#Cc1c(-c2ccccc2)nc(SCc2nc(N)nc(N3CCCCC3)n2)[nH]c1=O | 9 |
| COc1ccc(-c2noc(-c3ccccc3C(=O)Nc3cccnc3)n2)cc1OC | 0 |
